M1 ag = activates human CHRM1 receptor; P11229; CHO-K1 hM1, Fluo-8 calcium fluorescence, agonist mode; 0% DMSO, 100% acetylcholine EC100; activation, % at 3 µM; actives 0.33% (n = 360,000); AID 588814;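 active means activation above the run's mean compound activation plus 3 SD, cut at about 16% in these data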;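 further: peak over basal fluorescence ratio within a 140 s kinetic read after compound addition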
Target sequence (P11229 whole entry, looked up): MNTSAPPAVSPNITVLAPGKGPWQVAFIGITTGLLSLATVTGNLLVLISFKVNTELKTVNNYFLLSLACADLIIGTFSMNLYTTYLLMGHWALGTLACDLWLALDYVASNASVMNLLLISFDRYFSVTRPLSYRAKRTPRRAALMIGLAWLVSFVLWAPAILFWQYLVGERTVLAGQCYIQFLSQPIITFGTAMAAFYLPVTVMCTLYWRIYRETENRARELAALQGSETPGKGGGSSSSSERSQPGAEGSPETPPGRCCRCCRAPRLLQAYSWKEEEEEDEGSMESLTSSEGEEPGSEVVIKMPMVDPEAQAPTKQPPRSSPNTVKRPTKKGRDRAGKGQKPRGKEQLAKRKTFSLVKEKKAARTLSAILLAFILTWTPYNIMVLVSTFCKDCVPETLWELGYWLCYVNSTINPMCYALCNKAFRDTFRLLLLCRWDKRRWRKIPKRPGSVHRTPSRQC
M1 antag = blocks human M1 muscarinic receptor; P11229; CHO-K1 hM1, Fluo-8 calcium fluorescence, ACh EC80 antagonist; inhibition, % at 3 µM; actives 1.3% (n = 360,000);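 active means percent inhibition above its own plate's cutoff, namely the mean of that plate's compound wells plus 3 SD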;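 further: peak over basal fluorescence ratio during 140 s after agonist addition; 0% = ACh EC80 plus DMSO and 100% = DMSO alone without agonist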
CHO-K1 Ca antag = counter-screen for M1 antagonists: effect in parental CHO-K1 cells. ATP-induced calcium, Fluo-8 fluorescence. inhibition, % at 3 µM. actives 0.6% (n = 360,000). AID 602250;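 active means inhibition above a per-plate cutoff, the plate's mean sample inhibition plus 3 SD, cut at about 24% in these data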;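 further: 0% = DMSO plus EC80 ATP and 100% = DMSO alone without ATP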
CHO-K1 Ca PAM = nonselective activator or artifact in parental CHO-K1 calcium assay. ATP EC20, Fluo-8 calcium fluorescence; 0% at ATP EC20, 100% at ATP max. activation, % at 3 µM. actives 0.02% (n = 360,000);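 active means activation above the run cutoff, the mean activation of all test compounds plus 3 SD, cut at about 40% in these data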;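 further: peak over basal fluorescence ratio in a 140 s read after ATP addition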
M1 ag parental = nonselective activator or artifact in parental CHO-K1 cells | Fluo-8 calcium fluorescence; scaled to maximal ATP response, vehicle zero | activation, % at 3 µM | actives 0.48% (n = 360,000) | AID 602248; in the data active means activation above about 15%;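 further: untransfected CHO-K1 host cells lacking M1 receptor as counterscreen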
CHRM1 PAM = positive allosteric modulators of human M1 muscarinic receptor | P11229 | CHO-K1 hM1, Fluo-8 calcium fluorescence, ACh EC20; 0% = ACh EC20, 100% = maximal ACh | activation, % at 3 µM | actives 0.088% (n = 360,000) | AID 588819; in the data active means activation above about 19%, passing the limit was not always enough
Active calls of the source: *. Most compounds without a hit are left out; they make up all but 2.4% or so of the library.

SMILES	M1 ag	M1 antag	CHO-K1 Ca antag	CHO-K1 Ca PAM	M1 ag parental	CHRM1 PAM
CCc1ccc(NC(=O)C2CCN(S(=O)(=O)c3ccc4c(c3)NC(=O)C(C)S4)CC2)cc1 (stereo not given)	-2	55*	11	4	6	-19
CCCCC(=O)OCC(=O)c1cc(C)n(-c2c(C)n(C)n(-c3ccccc3)c2=O)c1C	-6	1	-20	21	0	0
CCc1nc2ccc(C(=O)N3CCCC(C(N)=O)C3)cn2c1N(CCC(C)C)CCN(C)C (stereo not given)	-3	-8	10	15	1	7
C#CCOc1ccc(/C=C2/C(=O)N(c3cccc(C(=O)O)c3)N=C2C)cc1OC	1	-7	26*	-19	-1	9
COc1ccc(F)c(CN2CCCC(CO)(Cc3cccc(Cl)c3)C2)c1 (stereo not given)	-4	-9	1	2	1	6
C[C@]12CCC(=O)C=C1[C@H](O)C[C@@H]1[C@@H]2[C@@H](O)C[C@@]2(C)[C@H]1CC[C@]2(O)C(=O)CO	-2	-25	33*	-8	2	0
Cn1ccnc1C1CCCCN1Cc1nc(-c2ccc(Cl)cc2)no1 (stereo not given)	-7	32*	-11	-2	2	-19
O=C(Nc1ccc(Cl)c(Cl)c1)Nc1ccc(Br)cc1F	0	28	28*	1	11	-19
Cc1nn(-c2ccccc2)c(C)c1NC(=O)COC(=O)c1cccc(OC(F)F)c1	-1	10	15	16	7	-3
COCCCNS(=O)(=O)c1cc2c3c(c1)C(C)C(=O)N3CCC2 (stereo not given)	-2	-1	-10	-9	1	0
O=C(CN1CCN(C(c2ccccc2)c2ccccc2)CC1)N1N=CCC1c1ccccc1 (stereo not given)	-6	48*	-9	18	5	-25
O=C(COc1ccc(S(=O)(=O)N2CCCC2)cc1)NCc1cccnc1	-11	-7	-9	8	2	6
Cn1nc(C2CC2)cc1NC(=O)C1(C)CCN1C(=O)Cc1ccc(-c2ccccc2)cc1 (stereo not given)	0	30*	10	-11	6	-13
CC(c1ccc(O)cc1)(c1ccc(O)cc1)c1ccc(CCBr)cc1	10	1	6	-7	18*	1
O=c1ccn2c(n1)SC(c1ccccc1)C2 (stereo not given)	-1	-16	-8	12	0	11
Cc1ccc2c(C)c(C(=O)N(Cc3cccs3)C3CCS(=O)(=O)C3)oc2c1 (stereo not given)	16	2	-5	1	0	24*
CCCCN1CCCCC1C(=O)Nc1c(C)cc(C)cc1C (stereo not given)	-5	9	30*	0	0	8
Nc1ccn([C@@H]2O[C@H](CN=C3NS(=O)(=O)c4ccccc43)[C@@H](O)[C@H]2O)c(=O)n1	0	-15	-13	19	1	13
O=C(Nc1c(F)cc(F)cc1Br)c1cc(-c2ccc(O)cc2)on1	18*	-2	7	3	3	2
O=C1OCCN1C(=O)[C@H]1[C@H](c2ccc(Cl)cc2)C(c2ccc(F)cc2)=NN1c1ccccc1	-3	15	-15	16	1	-10
CN(C)CCOC(=O)C1(c2ccccc2)CCCC1	-5	100*	-4	13	1	-23
C[C@H](CO)N1C[C@H](C)[C@@H](CN(C)S(=O)(=O)c2ccccc2)Oc2ccc(NC(=O)C3CCCCC3)cc2C1=O	-11	7	-6	5	0	-8
C[C@H](CO)N1C[C@H](C)[C@@H](CN(C)S(=O)(=O)c2cccs2)Oc2ccc(NC(=O)NC3CCCCC3)cc2C1=O	-11	44*	-8	13	0	-33
C=CSc1sc(Cl)c(N(CC)CC)c1[N+](=O)[O-]	-8	-7	-9	10	0	4
O=C(/C(N=Nc1cccc([N+](=O)[O-])c1)=C(/O)c1ccc(Br)cc1)C(F)(F)F	-1	48*	21	-17	10	-20
COc1ccccc1-c1cnc(C(O)c2ccc(F)c(F)c2)[nH]1 (stereo not given)	1	-9	-12	29	1	7
COc1cccc(CN2c3ccc(Br)cc3C(=O)CS2(=O)=O)c1	-4	2	14	-12	0	0
CCCCNC(=O)C(=O)Nc1ccc2c(c1)N(S(=O)(=O)c1cccs1)CCC2	-5	-2	-14	6	2	-3

Screening results from PubChem.
